Consider 5 compounds from PubChem BioAssay.

The subject of assay [1] is Plasmodium falciparum Sir2 (PF13_0152, Sir2A). The experiment in a line: pfSir2 binders on small-molecule microarrays, primary screen, biochemical, small-molecule microarray, 635 nm fluorescence (AID 1098).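 Also: score merges spot fluorescence intensity with its signal-to-noise ratio.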 The settings on record: small-molecule microarray binding, fluorescence 635 nm; higher = more signal.
Assay [2] in a line: small-molecule microarray binders of probe aDKK1, primary screen, biochemical, biotinylated probe, 635/667 nm fluorescence (AID 1099).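 Also: score merges 667nm spot fluorescence with signal to noise across triplicate slides.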 The note with it: higher = more signal.
Assay [3] is described as follows: small-molecule microarray binders of probe aCHRDL2, primary screen, biochemical, biotinylated probe, 635/667 nm fluorescence (AID 1100). The settings on record: higher = more signal.
Assay [4] can be described thus: splicing luciferase reporter signal modulators, primary screen, spliceosome inhibition project, cell-based, HEK293, splice +/- reporter (AID 1101).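 Also: HEK293 cells carrying a splicing-competent luciferase reporter gene; test concentration not given here.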 The settings on record: luminescence, 24 h, higher = more signal, called active from +8 up or from −8 down.
The target in assay [5] is Fibroblast growth factor 10 (Homo sapiens) (UniProt O15520). Nature of the assay: FGF10 binders on small-molecule microarrays, primary screen, biochemical, small-molecule microarray, 635 nm fluorescence (AID 1102). The note with it: FGF10 binding, fluorescence 635 nm, higher = more signal.
Assay [6] relates to glycogen synthase kinase-3 (GSK3A per assay name; protocol says GSK3B). Nature of the assay: GSK3 binders on small-molecule microarrays, primary screen, biochemical, small-molecule microarray, 635 nm fluorescence, GSK3A (AID 1103). Also: the record names both GSK3A and GSK3B. The note with it: small-molecule microarray binding, fluorescence 635 nm; higher = more signal.
The target of assay [7] is Epidermal growth factor receptor (Homo sapiens) (UniProt P00533). The experiment in a line: EGFR binders on small-molecule microarrays, primary screen, biochemical, small-molecule microarray, 635 nm fluorescence (AID 1104).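 Also: score merges 667 nm emission intensity with spot signal to noise over triplicate slides.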 The note with it: EGFR binding, higher = more signal.
Assay [8] has as its target Follistatin-related protein 3 (Homo sapiens) (UniProt O95633). The experiment in a line: FSTL3 binders on small-molecule microarrays, primary screen, biochemical, small-molecule microarray, 635 nm fluorescence (AID 1105).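 Also: score merges emission near 667 nm and signal to noise per printed spot across three slides.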 The settings on record: FSTL3 binding, higher = more signal.
Assay [9] addresses Dickkopf-related protein 1 (Homo sapiens) (UniProt O94907). Nature of the assay: DKK1 binders on small-molecule microarrays, primary screen, biochemical, small-molecule microarray, 635 nm fluorescence scan (AID 1106).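 Also: score merges emission near 667 nm with signal to noise over three replicate slides.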 The note with it: DKK1 binding, higher = more signal.
Assay [10] deals with Inhibin beta A chain (activin A). The experiment in a line: INHBA (activin A) binders on microarrays, primary screen, biochemical, small-molecule microarray, 635 nm fluorescence scan (AID 1107).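 Also: mouse activin A protein probed at 4.33 µg/mL on printed slides; score merges bound-protein fluorescence near 667 nm with spot signal-to-noise.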 The settings on record: small-molecule microarray binding, higher = more signal.
Assay [11] deals with Human papillomavirus type 1a protein E7 (residues 44-93). Nature of the assay: HPV1a E7 fragment binders on microarrays, primary screen, biochemical, small-molecule microarray, residues 44-93, 635 nm fluorescence (AID 1108).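 Also: E7 fragment applied at 1 µg/mL in TBST for 1 h at 4 C; score combines spot fluorescence with its signal to noise ratio.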 The settings on record: small-molecule microarray binding, fluorescence 635 nm; higher = more signal.
A short description of assay [12]: modulators of HCV replicon luciferase signal, primary screen, HCV replication inhibitor project, Huh7 cells, luciferase reporter (AID 1109).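 Also: huh7 hepatoma cells harbouring a luciferase neomycin HCV replicon reporter; luciferase luminescence as measure of HCV replicon replication; test concentration not given here.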 The settings on record: 48 h, higher = more signal.
The target of assay [13] is Left-right determination factor 2 (Homo sapiens) (UniProt O00292). The experiment in a line: LEFTY2 binders on small-molecule microarrays, primary screen, biochemical, small-molecule microarray, 635 nm fluorescence scan (AID 1110). The note with it: LEFTY2 binding, higher = more signal.
The target of assay [14] is Calmodulin-1 (Homo sapiens) (UniProt P0DP23). Nature of the assay: CALM1 binders on microarrays, EGTA buffer, profiling panel, biochemical, small-molecule microarray, Cy5-labelled CALM1 (AID 1111).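 Also: labelled calmodulin applied in Tris saline Tween buffer holding calcium plus EGTA and DTT.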 The settings on record: Cy5-CALM1 binding fluorescence, higher = more signal.
The target is the same in assay [15]. Nature of the assay: calcium-bound CALM1 binders on microarrays, profiling panel, artefact control for SMM control-protein annotation, biochemical, small-molecule microarray, Cy5-labelled CALM1, plus calcium (AID 1112).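 Also: score merges spot fluorescence with signal to noise from triplicate slides.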 The settings on record: Cy5-CALM1 binding fluorescence, higher = more signal.
A short description of assay [16]: small-molecule microarray binders of probe aWnt5a, primary screen, biochemical, biotinylated probe, 635/667 nm fluorescence (AID 1113).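 Also: score merges 667 nm fluorescence intensity with signal-to-noise per printed feature.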 The note with it: higher = more signal.
The nature of assay [17]: small-molecule microarray binders of probe aShh, primary screen, biochemical, biotinylated probe, 635/667 nm fluorescence (AID 1114).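 Also: probe is biotin-labelled aShh protein from a stem cell growth factor screen; measures binding of labelled protein to compounds printed on the slide; score merges feature fluorescence at 667 nm with signal-to-noise.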 The settings on record: higher = more signal.
The nature of assay [18]: small-molecule microarray binders of probe aNog, primary screen, biochemical, biotinylated probe, 635/667 nm fluorescence (AID 1115).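 Also: probe is biotinylated aNog protein used at 0.15 µg/mL for 1 h at 4 C; z-score combines 667 nm fluorescence of each spot with its signal to noise.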 The settings on record: higher = more signal.
The target of assay [19] is Torsin-1A-interacting protein 1 (Homo sapiens) (UniProt Q5JTV8). Nature of the assay: LAP1 binders from COS7 cell lysate, primary screen, small-molecule microarray, 635/667 nm fluorescence (AID 1116). The settings on record: COS7-hLAP1 lysate binding, 635 nm fluorescence, higher = more signal.
Assay [20] has as its target Alpha-bungarotoxin (Bungarus multicinctus) (UniProt P60615). The experiment in a line: alpha-bungarotoxin binders on microarray, profiling panel, artefact control for SMM control protein annotation, biochemical, small-molecule microarray, Alexa647 label, 635/667 nm fluorescence (AID 1117). The note with it: alpha-BTX-A647 binding fluorescence, higher = more signal.

Each structure is given as a SMILES string. Calls of active or inactive are those of the source.

Epidermal growth factor receptor (Homo sapiens), sequence (P00533 whole entry, looked up): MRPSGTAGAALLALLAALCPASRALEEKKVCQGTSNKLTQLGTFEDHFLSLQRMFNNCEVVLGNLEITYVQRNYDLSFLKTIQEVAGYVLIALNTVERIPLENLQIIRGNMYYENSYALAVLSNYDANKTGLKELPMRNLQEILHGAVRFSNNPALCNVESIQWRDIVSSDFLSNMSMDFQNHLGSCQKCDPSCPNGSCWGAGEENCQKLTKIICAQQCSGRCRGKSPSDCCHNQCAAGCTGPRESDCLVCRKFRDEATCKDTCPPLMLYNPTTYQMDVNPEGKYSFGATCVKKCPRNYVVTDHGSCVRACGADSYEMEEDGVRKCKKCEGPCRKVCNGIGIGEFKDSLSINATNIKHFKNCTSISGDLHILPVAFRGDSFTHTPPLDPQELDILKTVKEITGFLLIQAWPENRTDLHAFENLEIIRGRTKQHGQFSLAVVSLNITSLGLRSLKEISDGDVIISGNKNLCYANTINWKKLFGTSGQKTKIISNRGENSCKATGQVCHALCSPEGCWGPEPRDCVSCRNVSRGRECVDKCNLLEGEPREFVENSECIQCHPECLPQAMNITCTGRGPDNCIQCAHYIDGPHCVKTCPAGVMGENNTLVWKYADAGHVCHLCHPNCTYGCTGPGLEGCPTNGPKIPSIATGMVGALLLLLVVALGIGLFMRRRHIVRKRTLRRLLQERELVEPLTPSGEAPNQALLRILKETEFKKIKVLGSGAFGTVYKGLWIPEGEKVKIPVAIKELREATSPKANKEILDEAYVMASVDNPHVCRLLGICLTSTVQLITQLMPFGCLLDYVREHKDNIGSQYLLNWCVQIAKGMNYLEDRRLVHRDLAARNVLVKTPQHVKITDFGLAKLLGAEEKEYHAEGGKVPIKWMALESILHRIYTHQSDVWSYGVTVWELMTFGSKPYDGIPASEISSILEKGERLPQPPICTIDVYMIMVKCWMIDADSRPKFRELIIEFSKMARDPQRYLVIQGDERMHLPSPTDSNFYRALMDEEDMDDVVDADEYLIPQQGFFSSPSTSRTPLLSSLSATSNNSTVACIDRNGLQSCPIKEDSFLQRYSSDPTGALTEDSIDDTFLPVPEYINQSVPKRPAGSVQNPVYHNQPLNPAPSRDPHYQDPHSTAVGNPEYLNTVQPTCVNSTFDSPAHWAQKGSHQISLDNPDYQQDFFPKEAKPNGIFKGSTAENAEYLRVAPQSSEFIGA
Dickkopf-related protein 1 (Homo sapiens), sequence (O94907 whole entry, looked up): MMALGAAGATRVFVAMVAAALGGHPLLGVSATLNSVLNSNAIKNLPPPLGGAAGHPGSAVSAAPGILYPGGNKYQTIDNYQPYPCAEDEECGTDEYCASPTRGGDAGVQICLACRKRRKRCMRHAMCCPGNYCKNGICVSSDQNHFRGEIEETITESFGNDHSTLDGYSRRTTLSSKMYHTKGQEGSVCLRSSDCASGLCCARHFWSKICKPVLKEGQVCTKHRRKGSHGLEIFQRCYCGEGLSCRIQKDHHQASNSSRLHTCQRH
Fibroblast growth factor 10 (Homo sapiens), sequence (O15520 whole entry, looked up): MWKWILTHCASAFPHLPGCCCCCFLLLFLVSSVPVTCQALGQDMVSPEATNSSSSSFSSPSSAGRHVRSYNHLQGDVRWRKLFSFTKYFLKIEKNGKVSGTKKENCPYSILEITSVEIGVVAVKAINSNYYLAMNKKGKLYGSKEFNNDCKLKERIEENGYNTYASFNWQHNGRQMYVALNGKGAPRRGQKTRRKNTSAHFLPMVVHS
Follistatin-related protein 3 (Homo sapiens), sequence (O95633 whole entry, looked up): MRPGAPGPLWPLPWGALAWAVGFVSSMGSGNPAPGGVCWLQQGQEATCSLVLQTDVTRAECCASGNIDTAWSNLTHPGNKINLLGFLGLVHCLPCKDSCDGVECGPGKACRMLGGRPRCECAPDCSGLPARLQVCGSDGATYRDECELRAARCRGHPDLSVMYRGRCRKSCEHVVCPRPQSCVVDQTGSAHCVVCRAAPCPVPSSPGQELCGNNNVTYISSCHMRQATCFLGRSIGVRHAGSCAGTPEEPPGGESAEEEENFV
Alpha-bungarotoxin (Bungarus multicinctus), sequence (P60615 whole entry, looked up): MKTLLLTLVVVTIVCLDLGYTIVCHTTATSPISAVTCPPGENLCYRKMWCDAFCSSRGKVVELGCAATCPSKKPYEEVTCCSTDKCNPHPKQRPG
Torsin-1A-interacting protein 1 (Homo sapiens), sequence (Q5JTV8 whole entry, looked up): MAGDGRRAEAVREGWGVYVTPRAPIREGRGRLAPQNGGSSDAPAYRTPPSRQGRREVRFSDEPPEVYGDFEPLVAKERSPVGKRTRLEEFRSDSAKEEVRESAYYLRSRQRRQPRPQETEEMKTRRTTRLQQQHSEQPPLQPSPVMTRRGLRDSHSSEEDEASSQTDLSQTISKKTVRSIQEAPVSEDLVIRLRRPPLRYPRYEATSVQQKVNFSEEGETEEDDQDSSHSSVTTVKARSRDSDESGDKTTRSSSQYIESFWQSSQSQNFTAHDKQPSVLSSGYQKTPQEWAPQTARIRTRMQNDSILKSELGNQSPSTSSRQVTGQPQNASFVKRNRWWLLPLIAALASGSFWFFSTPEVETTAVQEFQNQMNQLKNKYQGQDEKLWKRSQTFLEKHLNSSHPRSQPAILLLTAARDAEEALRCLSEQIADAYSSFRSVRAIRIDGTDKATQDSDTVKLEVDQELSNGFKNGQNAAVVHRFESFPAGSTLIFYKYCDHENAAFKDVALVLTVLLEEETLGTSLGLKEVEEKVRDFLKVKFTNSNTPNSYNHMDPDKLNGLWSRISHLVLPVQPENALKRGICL
Left-right determination factor 2 (Homo sapiens), sequence (O00292 whole entry, looked up): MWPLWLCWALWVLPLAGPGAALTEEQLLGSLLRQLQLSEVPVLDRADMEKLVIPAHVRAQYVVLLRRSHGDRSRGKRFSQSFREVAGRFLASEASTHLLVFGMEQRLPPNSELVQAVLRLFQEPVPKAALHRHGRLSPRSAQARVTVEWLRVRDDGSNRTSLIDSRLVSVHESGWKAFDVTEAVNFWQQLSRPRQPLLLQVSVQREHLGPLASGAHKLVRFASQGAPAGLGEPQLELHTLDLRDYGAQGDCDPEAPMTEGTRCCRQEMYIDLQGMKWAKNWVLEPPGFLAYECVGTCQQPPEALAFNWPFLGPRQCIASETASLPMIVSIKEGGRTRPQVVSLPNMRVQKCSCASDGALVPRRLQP

Turning to `CC(C)(C)OC(=O)CC[C@@]12N=C(c3ccc(OCCCO)cc3)O[C@@H]1c1ccccc1N(Cc1ccccc1)C2=O`, the composite z-score in [1] was 0.727; in [2] it was 0.692; in assay [3], 1.05; in [5], 0.732; in [6], 1.19; in [7], -0.244. Further, the composite z-score in assay [8] was 0.51; in assay [9], 0.117; in assay [10], 1.14; in [11], -0.0568; in assay [13], -0.202; in assay [14], 0.61. Further, the composite z-score in assay [15] was 0.621; in assay [16] it was -0.0327; in assay [17], 0.138; in [18], 0.943; in assay [19] it was 0.786; in [20], 1.36. In addition, the z-score in assay [4] was -0.00084 (inactive); in assay [12], -2.38.

`COC(=O)C1=CC(c2ccc(CO)cc2)=CC(C2CC2)N(C)C=C1C(=O)OC` (stereo not given): the composite z-score is 1.97 in assay [1]; 0.341 in [2]; 0.542 in assay [3]; 0.17 in assay [5]; -0.373 in assay [6]; -0.125 in assay [7]. Also, the composite z-score in [8] is -0.172; in assay [9], 0.466; in assay [10] it was 0.606; in assay [11] it was -0.139; in assay [13], -0.246; in assay [14], 1.52. Also, the composite z-score in [15] is 0.454; in [16], -0.0179; in [17], 0.111; in [18], 0.407; in assay [19] it was 2.82; in assay [20] it was 3.09. Moreover, the z-score was -1.93 (inactive) in assay [4] and -0.748 in assay [12].

As for `C=CCN1C(=O)[C@@]2(O[C@@H](CCO)[C@H]([Si](C)(C)c3ccc(OC)cc3)[C@H]2C)c2cc(N(C=O)c3ccccc3)ccc21`, the composite z-score in [1] was 0.592; in assay [2] it was 0.235; in [3], 0.453; in assay [5], 0.341; in assay [6] it was -0.0443; in [7] it was -0.131. Further, the composite z-score came to 0.131 in [8]; 0.0733 in assay [9]; 1.01 in assay [10]; 0.192 in [11]; 0.0105 in assay [13]; 0.905 in [14]. For the same compound, the composite z-score in assay [15] is 1.06; in assay [16] it was -0.0643; in assay [17] it was -0.138; in assay [18] it was 0.238; in assay [19], 0.473; in assay [20], 0.37. The z-score in assay [4] was -3.43 (inactive); in assay [12], -5.12.

Turning to `C=C(COC)/C(=C/C[C@H](OC(C)=O)c1ccc(CO)o1)c1cnc2ccccc2c1`, the composite z-score in assay [1] was determined as 1.05; in assay [2], 0.0967; in [3], 0.131; in [5] it was 0.979; in assay [6] it was 1.29; in [7] it was 0.477. Moreover, the composite z-score was determined as 1.48 in assay [8]; 0.639 in [9]; 1.61 in assay [10]; 0.729 in assay [11]; 0.149 in [13]; 0.143 in assay [14]. Also, the composite z-score was -0.387 in assay [15]; -0.0445 in assay [16]; 0.0893 in [17]; 0.186 in [18]; 0.845 in assay [19]; 2.83 in assay [20]. For the same compound, the z-score in [4] was -1.03 (inactive); in assay [12], -1.18.

In the case of `CC(CO)N1C(=O)[C@@H]2C3C(=O)OCCC/C=C\[C@H]3OC23C=CCN(Cc2ccccc2)C(=O)[C@@H]13` (stereo not given in full), the composite z-score in [1] was 0.608; in assay [2], -0.206; in [3], 0.0202; in [5], -0.559; in [6], -0.236; in assay [7] it was -0.794. The composite z-score is -0.639 in [8]; -0.386 in [9]; 1.21 in [10]; -0.412 in [11]; -0.784 in [13]; -0.182 in assay [14]. Besides, the composite z-score is -0.292 in assay [15]; -0.176 in assay [16]; -0.0769 in [17]; -0.036 in [18]; -0.307 in [19]; -1.53 in [20]. Further, the z-score in [4] is -0.992 (inactive); in [12], -0.159.
